Assay results reported in PubChem BioAssay AID602144 (Vanderbilt Specialized Chemistry Center, 2011).
The source made the active and inactive calls. No stated cut-off is given here; in the data, active means remaining activity below about 50%; inactive means the rest.

Each compound was assayed against Phospholipase D1 (Homo sapiens) (UniProt Q13393) (assay: PLD1 inhibitors in cells, Calu-1 cells, single concentration (AID 602144;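 further: tested at 200 nM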)). Conditions: cellular PLD1 activity, stronger effect = lower value.
Chain of Phospholipase D1 (Homo sapiens) (Q13393 whole entry, looked up): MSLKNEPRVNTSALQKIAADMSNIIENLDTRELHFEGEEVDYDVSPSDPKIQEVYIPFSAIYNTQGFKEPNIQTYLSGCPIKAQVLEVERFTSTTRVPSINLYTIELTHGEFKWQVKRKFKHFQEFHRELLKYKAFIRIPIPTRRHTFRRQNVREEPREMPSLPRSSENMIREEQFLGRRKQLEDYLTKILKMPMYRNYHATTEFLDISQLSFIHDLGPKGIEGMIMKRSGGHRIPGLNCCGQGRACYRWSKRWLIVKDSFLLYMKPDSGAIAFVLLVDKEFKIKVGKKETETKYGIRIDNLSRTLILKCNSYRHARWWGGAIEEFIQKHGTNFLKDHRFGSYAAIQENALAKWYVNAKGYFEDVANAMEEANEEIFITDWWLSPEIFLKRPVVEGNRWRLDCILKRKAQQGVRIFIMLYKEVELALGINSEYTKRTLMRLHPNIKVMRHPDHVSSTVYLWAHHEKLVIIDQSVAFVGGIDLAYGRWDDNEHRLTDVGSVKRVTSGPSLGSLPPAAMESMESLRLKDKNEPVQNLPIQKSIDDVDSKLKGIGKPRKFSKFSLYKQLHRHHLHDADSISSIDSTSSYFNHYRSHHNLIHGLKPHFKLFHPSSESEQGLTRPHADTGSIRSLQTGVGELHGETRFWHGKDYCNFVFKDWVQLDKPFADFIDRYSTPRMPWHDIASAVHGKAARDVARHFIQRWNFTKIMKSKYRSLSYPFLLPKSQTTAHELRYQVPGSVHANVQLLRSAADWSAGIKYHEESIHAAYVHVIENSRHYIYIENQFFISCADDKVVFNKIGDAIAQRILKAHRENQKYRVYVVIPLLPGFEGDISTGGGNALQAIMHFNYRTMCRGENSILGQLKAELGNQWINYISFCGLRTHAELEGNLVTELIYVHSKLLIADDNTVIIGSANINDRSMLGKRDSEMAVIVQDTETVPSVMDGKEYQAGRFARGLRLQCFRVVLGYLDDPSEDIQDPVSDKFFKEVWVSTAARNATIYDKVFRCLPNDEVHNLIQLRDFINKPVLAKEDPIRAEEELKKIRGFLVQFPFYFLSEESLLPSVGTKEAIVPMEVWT
Chain of Phospholipase D1 (Homo sapiens) (Q13393 whole entry, looked up): as above

For C[C@@H](CN1CCC(n2c(=O)[nH]c3cc(Br)ccc32)CC1)NC(=O)c1ccc(F)cc1, which remaining activity is on record?
The remaining activity was 16.1% (active).

Cc1ccc(C(=O)NCCN2CCC(n3c(=O)[nH]c4cc(Br)ccc43)CC2)cc1 was tested. Which remaining activity did it give?
The remaining activity was 3.74% (active).

C[C@@H](CN1CCC(n2c(=O)[nH]c3ccccc32)CC1)NC(=O)c1ccc2ncccc2c1 was tested. Which remaining activity did it give?
Its remaining activity is 29.2% (active).

How did the remaining activity turn out when C[C@H](CN1CCC(n2nnc3ccccc32)CC1)NC(=O)c1cnc2ccccc2c1 was run?
Its remaining activity is 38.2% (active).

O=c1[nH]c2ccccc2n1C1CCN(CCNS(=O)(=O)c2ccc([N+](=O)[O-])cc2)CC1 was tested. Which remaining activity did it give?
Its remaining activity is 119% (inactive).

C[C@@H](CN1CCC2(CNCc3ccccc32)C1)NC(=O)c1ccc2ccccc2c1 (some centres not stated) was tested. Which remaining activity did it give?
Its remaining activity is 95.4% (inactive).

For Cc1ccc(C(=O)NCCN2CCN(c3ccncc3)CC2)cc1, which remaining activity is on record?
The remaining activity was 148% (inactive).

O=C(NCCN1CCC(n2c(=O)[nH]c3ccccc32)CC1)c1cnccn1 was tested. Which remaining activity did it give?
The remaining activity was 76.7% (inactive).

For O=C(N[C@@H](Cc1ccccc1)CN1CCC(n2c(=O)[nH]c3ccccc32)CC1)c1ccc2ccccc2c1, which remaining activity is on record?
Its remaining activity is 113% (inactive).

For O=C(NCCN1CCN(c2ncccn2)CC1)c1ccc2ccccc2c1, which remaining activity is on record?
The remaining activity was 118% (inactive).

With C[C@@H](CN1CCC(n2c(=O)[nH]c3cc(-c4ccc(C(F)(F)F)cc4)ccc32)CC1)NC(=O)[C@H]1C[C@@H]1c1ccccc1 as the compound, how does the remaining activity read?
The remaining activity was 63.9% (inactive).

How did the remaining activity turn out when COc1ccc(S(=O)(=O)NCCN2CCC(n3c(=O)[nH]c4ccccc43)CC2)cc1OC was run?
The remaining activity was 115% (inactive).

How did the remaining activity turn out when CC(C)C(=O)N[C@@H](C)CN1CCC(n2c(=O)[nH]c3ccccc32)CC1 was run?
Its remaining activity is 104% (inactive).

How did the remaining activity turn out when O=C1c2ccccc2C(=O)N1CCCNc1ccc2ccccc2c1 was run?
Its remaining activity is 145% (inactive).

For O=c1[nH]c2ccccc2n1C1CCN(CCNS(=O)(=O)c2ccccc2C(F)(F)F)CC1, which remaining activity is on record?
The remaining activity was 94.8% (inactive).

For O=C(NCCN1CCC(n2c(=O)[nH]c3cc(Cl)ccc32)CC1)c1ccc(Cl)cc1, which remaining activity is on record?
The remaining activity was 7.16% (active).

For COc1cccc(N2CCN(CCNC(=O)c3ccc(C(F)(F)F)cc3)CC2)c1, which remaining activity is on record?
Its remaining activity is 102% (inactive).

Which remaining activity does the source give for Cn1c(=O)n(C2CCN(CCNC(=O)c3ccc4ccccc4c3)CC2)c2ccccc21 here?
Its remaining activity is 71.6% (inactive).

O=C1c2ccccc2C(=O)N1CCCNCc1ccccn1 was tested. Which remaining activity did it give?
Its remaining activity is 175% (inactive).

O=C(NCCN1CCN(c2ccncc2)CC1)c1ccccc1-c1ccccc1 was tested. Which remaining activity did it give?
The remaining activity was 147% (inactive).

How did the remaining activity turn out when O=C(NCCN1CCC(n2c(=O)[nH]c3ccccc32)CC1)c1ccc2cccc3c2c1CC3 was run?
Its remaining activity is 93.4% (inactive).

C[C@@H](CN1CCC(n2c(=O)[nH]c3cc(-c4ccc(F)c(F)c4)ccc32)CC1)NC(=O)[C@H]1C[C@@H]1c1ccccc1 was tested. Which remaining activity did it give?
The remaining activity was 59% (inactive).

Which remaining activity does the source give for O=C(NCCN1CCC(n2c(=O)n(C(=O)c3ccc(Cl)cc3)c3ccccc32)CC1)c1ccc(Cl)cc1 here?
Its remaining activity is 27.8% (active).

Which remaining activity does the source give for O=C(NCCN1CCN(c2ccncc2)CC1)c1c2ccccc2cc2ccccc12 here?
Its remaining activity is 183% (inactive).

How did the remaining activity turn out when C[C@@H](CN1CCC2(CC1)CN(S(C)(=O)=O)c1ccccc12)NC(=O)c1cnc2ccccc2c1 was run?
The remaining activity was 118% (inactive).

With Nc1ccc(C(=O)NCCN2CCC(n3c(=O)[nH]c4ccccc43)CC2)cc1OC(F)(F)F as the compound, how does the remaining activity read?
The remaining activity was 72.6% (inactive).

For O=C(c1ccc(Cl)cc1)N1CCC(n2c(=O)[nH]c3cc(Cl)ccc32)CC1, which remaining activity is on record?
Its remaining activity is 79.2% (inactive).
